# DT40 TDP1 CPT: growth inhibition of DT40 Tdp1-/-;hTDP1 cells with camptothecin (screen for TDP1 inhibitors). chicken DT40 Tdp1-/-;hTDP1 cells + 20 nM CPT, ATP luminescence, 48 h. Potency, µM (titrated, usually from 46.2 µM), for inactives: top-dose activity change, negative = growth inhibition, most hits filed as inhibitors. hit rate 12% among 420,000; note: % is set by controls: 0 for no effect and ±100 for the full control effect; nearly all actives have a fitted effect of over 55% in size
#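 Cell growth measured by CellTiter-Glo luminescence after a minimum 48 h, 37 C compound exposure with 20 nM CPT in Tdp1-knockout DT40 cells stably expressing hTDP1, seeded 400/well; qHTS titration format.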
# HT1080-NT tox: kills 2HG-producing HT-1080-NT fibrosarcoma cells; HT-1080-NT fibrosarcoma viability, CellTiter-Glo ATP luminescence, 48 h; Potency, µM (titrated, usually from 46.1 µM), inactives show at the highest dose activity, negative = less viability, usual class: cytotoxic; hit rate 1.6% among 360,000; AID 686970;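 note: NT is the 2HG producing partner of a matched IDH1 knockdown line; 0% = DMSO-treated cells and -100% = media-only wells without cells; nearly all actives have a fitted effect of over 55% in size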
#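 Viability by CellTiter-Glo luminescence after 48 h compound exposure at 37C of HT-1080-NT cells (750/well, RPMI, 5% FBS). % activity scaled between DMSO wells and medium-only wells, then curve-fitted and categorized by curve class.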
# DT40 TDP1 no CPT: qHTS for Inhibitors of human tyrosyl-DNA phosphodiesterase 1 (TDP1): qHTS in cells in absence of CPT | DT40 Tdp1-/- hTDP1 cells, no CPT, ATP luminescence, 48 h | Potency, µM (titrated, usually from 46.2 µM), without a hit: at the highest dose activity change, negative = growth inhibition, most hits filed as inhibitors | hit rate 15% among 420,000 | AID 686978, 2013; note: % is set by controls: 0 for no effect and ±100 for the full control effect; nearly all actives have a fitted effect of over 55% in size
#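 Stably hTDP1-transfected Tdp1-null chicken DT40 cells were treated with library compounds minus camptothecin and grown for at least 48 hr at 37 °C, after which cellular ATP was quantified by luminescence.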
# HT1080 IDH1KD tx: HT-1080 IDH1 knockdown cell toxicity (counter line); HT-1080 IDH1 knockdown viability, ATP luminescence, 48 h; Potency, µM (series often up to 46.1 µM), without a hit: at the top dose activity, negative = toxicity, actives largely listed as cytotoxic; hit rate 2% among 360,000;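 note: 0% = DMSO wells and -100% = cell-free medium wells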
#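 Assay cells: HT-1080 with IDH1 knockdown, 750 per well, RPMI/5% FBS. Exposure: 48 h at 37 °C following 2 h pre-incubation. Read: CellTiter-Glo luminescence; fitted concentration-response, curve class assigned.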
# HepG2 tox: kills HepG2 cells in TGF-b inhibitor counter-screen; HepG2 CAGA-GFP viability, ATP luminescence, 18 h; hit rate 0.76% among 410,000; Potency, µM (series often up to 46.1 µM), inactives show at the top dose activity change, negative = cytotoxicity, actives largely listed as cytotoxic
#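 HepG2 CAGA-GFP cells (1000/well, DMEM with 1% FBS) received compound, then TGF-beta at 500 pg/mL final, and were incubated 18 hours at 37 degrees C. Viability was read by CellTiter-Glo luminescence. Media-only wells were set as complete cell-killing and DMSO as no toxicity.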
# TGFb inhibitor: inhibitors of TGF-b signaling; hit rate 1.2% among 410,000; AID 588855; HepG2 CAGA-GFP TGF-b/SMAD3 reporter, GFP fluorescence, 18 h; TGF-beta stimulated, 500 pg/mL final; Potency, µM (highest dose often 46.1 µM), inactives show top-dose activity, negative = inhibition, most hits filed as inhibitors; note: % is set by controls: 0 for no effect and ±100 for the full control effect; nearly all actives have a fitted effect of over 65% in size
#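 HEPG2 CAGA-GFP reporter cells (1000/well, DMEM with 1% FBS) received compounds, then recombinant TGF-beta at 500 pg/mL final for 18 hours at 37 degrees C. Per-cell GFP summed per well was normalised to unstimulated and stimulated DMSO controls before curve fitting.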
# Numbers without * were called inactive; ? = inconclusive; · = not tested or not shown; ! = not active in a repeat; [ ] = remark or other dose. In the library only some 17% were active in any assay of this set; here they are far more common. Calls come from the whole dose curve; as a rule, active = well fitted curve in the direction sought with a large enough effect; inconclusive = small, poorly fitted or top-dose-only effect, or another doubt; inactive = no such curve, though single readings can be large; an effect the other way counts as inactive or inconclusive. Potency is the fitted concentration of half-maximal effect.
SMILES,DT40 TDP1 CPT,HT1080-NT tox,DT40 TDP1 no CPT,HT1080 IDH1KD tx,HepG2 tox,TGFb inhibitor
CS(=O)(=O)c1ccc(C2=C(CNC(=O)c3ccc([N+](=O)[O-])cc3)[C@H]3CC[C@@H](C2)N3CCOc2ccccc2)cc1,?,-10%,15µM*,-20%,-42%,-2%
Cc1ccc2cc(C=C(C#N)C#N)c(Cl)nc2c1,2.1µM*,-1%,2.9µM*,-12%,1%,-8%
CC12CCC3C(=CCc4cc(O)ccc43)C1CCC2=O (configuration not stated),?,·,-34%,·,·,·
COCCN(CC(=O)Oc1ccccc1P(=O)(OC)OC)Cc1ccccc1,1%,-2%,-13%,24%,37%,30%
Cc1ccc(NC(=O)CSc2nc(-c3ccco3)cc(C(F)(F)F)n2)c(C)c1,1.5µM*,·,1.8µM*,·,7%,0%
NCC(CP(=O)(O)O)c1ccc(Cl)cc1 (configuration not stated),-4%,·,-9%,·,·,·
COC(=O)C1=C(c2ccc(F)cc2OCc2ccccc2)C[C@@H]2CC[C@H]1N2C(=O)N1CCC(O)(c2ccc(Cl)cc2)CC1,?,-8%,23µM*,-13%,-19%,-25%
Cc1ccccc1Cn1cccc(C(=O)Nc2cc(Cl)ccc2C#N)c1=O,-4%,·,-29%,·,-24%,-26%
Cn1c(O)c(/C=C2/C=CC=N2)c(=O)[nH]c1=O,16µM*,11%,16µM*,11%,-5%,2%
CNC(=O)Oc1ccc2c(c1)[C@]1(C)CCN(C)C1N2C (some centres not stated),-26%,24%,-2%,-5%,3%,11%
CCOC(=O)[C@]12Cc3ccccc3[C@H]1N(Cc1ccccc1)C(=O)c1cc(F)c(F)cc12,?,?,23µM*,?,·,·
NC(Cc1ccc(F)cc1)c1csc(Nc2ncccn2)n1 (configuration not stated),7.3µM*,5.8µM*,5.8µM*,6.5µM*,-23%,?
CCCCC/C=C\C/C=C\C/C=C\C/C=C\CCCC(=O)Nc1ccc(O)cc1,27µM*,·,21µM*,·,·,·
CCc1cccc(NC(=O)CN2C(=O)CN=C(c3ccccc3F)c3cc(Cl)ccc32)c1,?,·,?,·,-55%,13µM*
C1=C(CCNCc2ccccc2)CCCC1,-22%,3%,-11%,-2%,-19%,6%
CCCCn1nnnc1C(c1cccc(OC)c1OC)N1CCC2(CC1)C(=O)NCN2c1ccccc1 (configuration not stated),?,?,?,-24%,7%,?
CC(C)(C)NC(=O)Cn1c(=O)oc2ccc(Cl)cc21,0%,-6%,7%,10%,-28%,-26%
CC(=O)O[C@@]12CO[C@@H]1C[C@H](O)[C@@]1(C)C(=O)[C@H](O)C3=C(C)[C@@H](OC(=O)[C@H](O)[C@@H](NC(=O)c4ccccc4)c4ccccc4)C[C@@](O)([C@@H](OC(=O)c4ccccc4)C12)C3(C)C (some centres not stated),0.033µM*,0.0073µM*,0.21µM*,?,-15%,-28%
COC(=O)c1c(C)[nH]c(C(=O)C(C)[N+]23CCN(CC2)CC3)c1C (configuration not stated),3%,3%,-1%,6%,5%,0%
Cc1ccc(N2Cc3ccccc3C2=N)cc1[N+](=O)[O-],8%,2%,-6%,1%,2%,4%
CN1CCN(c2cc3c(cc2F)c(=O)c(C(=O)O)cn3-c2ccc(F)cc2)CC1,11µM*,·,24µM*,·,·,·
CC1CCOC(=O)C=CC=CC(=O)OC2CC3OC4C5OC5(C)C(O)CC4(COC(=O)C1O)C2(C)C31CO1 (configuration not stated),0.15µM*,?,0.15µM*,·,11%,0.28µM*
CC(=O)NC1=C(N2CC2C)C(=O)C(NC(C)=O)=C(N2CC2C)C1=O (configuration not stated),1.8µM*,-1%,4.6µM*,-14%,-7%,?
CCOC(=O)CC(NC(=O)C(Cc1ccc(N(CCCl)CCCl)cc1)NC(C)=O)C(=O)OCC (configuration not stated),1.5µM*,?,0.52µM*,?,-39%,?
COc1cc([N+](=O)[O-])c2ncccc2c1[N+](=O)[O-],2.6µM*,15µM*,4.6µM*,7.3µM*,-69%,1%
SMILES,DT40 TDP1 CPT,HT1080-NT tox,DT40 TDP1 no CPT,HT1080 IDH1KD tx,HepG2 tox,TGFb inhibitor
Cc1ccc2nc(NC(=O)c3cccn(Cc4ccc(Cl)cc4)c3=O)sc2c1,-3%,·,2%,·,-8%,-1%
Cc1cccc(CN2C(=O)CN=C(c3ccccc3)c3cc(Cl)ccc32)c1,?,·,16µM*,·,-41%,16µM*
O=P(C(Cl)Cl)(N1CCCCC1)N1CCCCC1,-3%,15%,4%,2%,1%,16%
C=C(C)c1cc2cc(C(C)=O)c(O)cc2o1,9%[9.04 µM],·,-4%[9.04 µM],·,·,·
CCCC[C@@H](C)C[C@@H](C)C(=O)N(C)[C@@H](CC(C)C)C(=O)N[C@H](C(=O)N(C)[C@H](C(=O)N1C[C@@H](O)C[C@H]1C(=O)N1C(=O)C=C[C@@H]1C)C(C)C)C(C)OC(C)=O (some centres not stated),0.037µM*,0.029µM*,0.0065µM*,0.12µM*,-113%,?
COc1ccc(OCC(=O)N2CCN(CCc3ccccn3)CC2)cc1,5%,·,-15%,·,15%,-3%
CCc1cccc(CC)c1NC(=O)Cn1c(-c2ccc(F)cc2)noc1=O,3%,-1%,-6%,15%,-18%,-18%
Cc1nn(CCC#N)c2c1P(=S)(N1CCCC1)OC(c1ccc(F)cc1)=N2 (configuration not stated),29µM*,-1%,?,3%,16%,22%
Cc1cccc(-n2c(-c3ccc([N+](=O)[O-])cc3)nc3ccccc3c2=O)c1,?,-2%,8.2µM*,-4%,-18%,-4%
COC(=O)C1=C(c2cccc(OCc3ccccc3)c2)C[C@@H]2CC[C@H]1N2C(=O)NCCc1ccc(F)cc1,?,-19%,16µM*,-17%,3%,?
c1cc2c3c(cccc3c1)CC2,-5%,·,-24%,·,-5%,-10%
O=C1CN=C(c2ccccc2)c2cc(Cl)ccc2N1Cc1ccc(Cl)cc1,?,·,15µM*,·,-38%,?
O=C(NCCN1CCC2(CC1)C(=O)NCN2c1cccc(F)c1)c1ccc2ccccc2c1,?,15µM*,?,21µM*,·,·
C=C[C@H]1CN2CCC1C[C@@H]2C(O)c1ccnc2ccccc12 (some centres not stated),-3%,·,-1%,·,·,·
CSc1ccc(CN2CCN(C(=O)COc3cccc(C)c3)CC2)cc1,16µM*,-6%,21µM*,-20%,-29%,?

# From PubChem BioAssay
